Screening results: PubChem BioAssay, National Center for Advancing Translational Sciences (NCATS)
PNC inhibitor: inhibitors of perinucleolar compartment assembly; activity change (PNC), negative = inhibition, % at 10 µM; PC3M PTB-GFP, PNC prevalence imaging, 16 h; hits give low values; actives 3.1% (n = 140,000);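 active means readout at or below -70, meaning at least 70% loss of cells showing the perinucleolar compartment, a nuclear body marking cancer cells; inconclusive means readout between -30 and a set limit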;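 further: plate controls were DMSO wells for no effect and camptothecin positive control wells for full effect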
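Read-out is percentage of cells bearing a perinucleolar compartment, from automated 20x imaging of fixed, Hoechst-stained PC3M PTB-GFP cells. Cells were seeded 4 h, then exposed 16 h to compound (23 nl of library stock) in duplicate plates.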
KDM4E inh: blocks human JMJD2E demethylase activity; B2RXH2; JMJD2E catalytic domain, FDH-coupled NADH fluorescence (FDH is formaldehyde dehydrogenase); Potency, µM (doses to about 57.1 µM), inactives show at the highest dose activity change, negative = inhibition, usual class: inhibitors; actives 1.6% (n = 230,000); active means well fitted inhibition curve with a large enough effect, not every such curve was filed as active; inconclusive means small, poorly fitted or top-dose-only effect, or another doubt; inactive means no such curve, though single readings can be large or run the other way;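 further: potency means the concentration at half of the fitted maximal effect; 0% = wells with enzyme and -100% = buffer wells without enzyme; nearly all actives have a fitted effect of over 50% in size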
Target sequence (B2RXH2 1-337 limits assumed): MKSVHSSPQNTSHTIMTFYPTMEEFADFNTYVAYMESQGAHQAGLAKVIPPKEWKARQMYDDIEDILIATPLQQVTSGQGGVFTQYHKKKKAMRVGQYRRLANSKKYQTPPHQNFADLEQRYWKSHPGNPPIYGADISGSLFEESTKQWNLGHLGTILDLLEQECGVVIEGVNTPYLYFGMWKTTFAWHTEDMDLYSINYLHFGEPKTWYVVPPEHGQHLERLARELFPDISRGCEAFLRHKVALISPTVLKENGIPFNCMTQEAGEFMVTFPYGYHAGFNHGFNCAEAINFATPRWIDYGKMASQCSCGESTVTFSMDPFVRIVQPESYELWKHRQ
Tau ThT inhib: tau fibrillization inhibition (ThT binding). recombinant tau K18 P301L, heparin-induced fibrillization, ThT fluorescence. Potency, µM (doses to about 57.4 µM), inactives show top-dose activity, negative = inhibition, usual class: inhibitors. actives 2.1% (n = 270,000). AID 1460; further: potency means the concentration at half of the fitted maximal effect; nearly all actives have a fitted effect of over 55% in size
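Fibril formation assay: tau K18 P301L at 15 uM with trace Alexa 594 label, heparin inducer 20 uM, pH 7 sodium acetate buffer, 37 C for 6 hr; endpoint ThT signal.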
Tau fibril FP: inhibitors of human tau fibril formation | K18 P301L tau heparin fibrillization, Alexa594 FP, 6 h | P10636 | Potency, µM (series often up to 57.7 µM), inactives show top-dose activity, negative = inhibition, most hits filed as inhibitors | actives 0.39% (n = 280,000); further: potency means the concentration at half of the fitted maximal effect; nearly all actives have a fitted effect of over 55% in size
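K18 P301L tau (15 uM unlabeled/0.24 uM Alexa 594-labeled, final) + compound + heparin 20 uM final; 100 mM NaOAc pH 7; 6 hr 37 C; ThT 30 uM final added, 1 hr RT; FP ex 555/em 632 nm.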
NPSR antagonist: blocks cAMP signaling of the human neuropeptide S receptor. Potency, µM (doses to about 38.3 µM), without a hit: at the highest dose activity change, negative = inhibition, actives largely listed as inhibitors. Q6W5P4. CHO-NPSR cells, cAMP TR-FRET, antagonist mode. actives 1% (n = 220,000); further: potency means the concentration at half of the fitted maximal effect; nearly all actives have a fitted effect of over 50% in size
Target sequence (Q6W5P4 whole entry, looked up): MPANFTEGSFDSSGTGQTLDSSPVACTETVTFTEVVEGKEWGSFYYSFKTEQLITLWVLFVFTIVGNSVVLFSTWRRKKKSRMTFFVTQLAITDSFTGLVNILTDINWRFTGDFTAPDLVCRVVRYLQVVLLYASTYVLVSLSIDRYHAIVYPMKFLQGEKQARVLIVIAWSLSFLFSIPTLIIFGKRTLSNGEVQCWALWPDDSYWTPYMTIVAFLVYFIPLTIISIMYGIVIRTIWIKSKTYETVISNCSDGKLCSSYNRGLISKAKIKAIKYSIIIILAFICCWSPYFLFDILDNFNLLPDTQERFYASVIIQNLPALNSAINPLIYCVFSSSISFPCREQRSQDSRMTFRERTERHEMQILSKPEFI
Tau fluor cs: counter-screen for tau fibril formation inhibitors | actives 0.93% (n = 280,000) | tau K18 P301L Alexa594 fluorescence, heparin fibrillization | Potency, µM (top dose mostly 57.7 µM), inactives show at the highest dose activity change, negative = decrease | AID 1463; further: potency means the concentration at half of the fitted maximal effect; nearly all actives have a fitted effect of over 55% in size
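Human tau K18 P301L (15 uM unlabeled, 0.24 uM Alexa 594-labeled) in 100 mM sodium acetate pH 7 with 20 uM heparin, 6 hr at 37 C. ThT 30 uM added, 1 hr ambient; Alexa 594 FP and total fluorescence read at 555/632 nm.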
Active calls of the source: *; [ ] = dose if it differs, or a comment. A selection: hits, their analogues and other compounds. The true share with any hit is near 5.1%. Unless noted, the call rests on the fitted dose curve; in most records, active means well fitted curve in the direction sought with a large enough effect; inconclusive means small, poorly fitted or top-dose-only effect, or another doubt; inactive means no such curve, though single readings can be large; an effect the other way counts as inactive or inconclusive. Unless noted, on the % scale 0 is the no-effect control and ±100 the full control effect.

For CCCOC(=O)c1c(NC(=O)CCCn2nc([N+](=O)[O-])c(Cl)c2C)sc(C(=O)OC)c1C the results were PNC inhibitor 20, KDM4E inh -1%, Tau ThT inhib -12%, Tau fibril FP 2%, NPSR antagonist 2% and Tau fluor cs inconclusive.
For CCOc1ccc(-c2cn3c(n2)sc2cc(C(=O)NCCCc4ccccc4)ccc23)cc1 the results were Tau ThT inhib 2%, Tau fibril FP 0% and Tau fluor cs 7%.
COC(=O)[C@H](CCCN=C(N)N)NC(=O)CCCc1c(-c2ccccc2)[nH]c2c(F)cc(F)cc12 was read as Tau ThT inhib -10%, Tau fibril FP 2% and Tau fluor cs inconclusive.
Cc1cc(=O)oc2cc(OCC(=O)N3c4ccccc4CC3C)ccc12 (centres undefined) was read as PNC inhibitor -85*, KDM4E inh inconclusive, Tau ThT inhib inconclusive, Tau fibril FP -4%, NPSR antagonist 2%[7.67 µM] and Tau fluor cs -14%.
`COc1ccc2c(c1)Cc1sc(NC(=O)c3ccccc3C)nc1-2` gave Tau ThT inhib inconclusive, Tau fibril FP -11% and Tau fluor cs inconclusive.
Cn1nc(-c2ccc(Cl)cc2)c2cc(C(=O)NC3CC3)sc21 was read as PNC inhibitor -86*, KDM4E inh inconclusive, Tau ThT inhib -5%, Tau fibril FP inconclusive, NPSR antagonist -8%[46.1 µM] and Tau fluor cs -9%.
For COc1ccc(NC(=O)CSc2nc(-c3ccc(F)cc3)[nH]c2-c2ccc(C)cc2)cc1OC the results were Tau ThT inhib inconclusive, Tau fibril FP -15% and Tau fluor cs 3.5µM*[quencher].
Screening CCCOc1ccc(C(=O)Nc2ccc3oc(-c4ccncc4)nc3c2)cc1 returned Tau ThT inhib inconclusive, Tau fibril FP 0% and Tau fluor cs -9%.
`COc1cccc(NC(=O)Nc2ccc3c(c2)N(C)C(=O)CS3)c1` gave PNC inhibitor -27, KDM4E inh 2%, Tau ThT inhib inconclusive, Tau fibril FP 2%, NPSR antagonist -12%[46.1 µM] and Tau fluor cs 14µM*[quencher].
`Cc1ccc(NC(=O)N/C=C/c2ccc(Cl)cc2)cc1` gave PNC inhibitor 57, KDM4E inh 1%, Tau ThT inhib -1%, Tau fibril FP 5%, NPSR antagonist -8%[46.1 µM] and Tau fluor cs 4%.
For COc1ccc(S(=O)(=O)N(C)CC(=O)Nc2c(F)cccc2F)cc1 the results were PNC inhibitor -103*, KDM4E inh -8%, Tau ThT inhib -15%, Tau fibril FP -6%, NPSR antagonist -7%[46.1 µM] and Tau fluor cs -6%.
`O=C(Nc1ccccc1C(F)(F)F)N1CC=C(c2c[nH]c3ccccc23)CC1` gave Tau ThT inhib inconclusive, Tau fibril FP 14% and Tau fluor cs 18µM*[quencher].
`CC1CC1c1ccc(/C=C(\C#N)C(=O)Nc2ccc(Cl)cc2)o1` (centres undefined) gave PNC inhibitor -125*, KDM4E inh 1%, Tau ThT inhib inconclusive, Tau fibril FP -9%, NPSR antagonist -19% and Tau fluor cs -16%.
`Cc1[nH]c2ccccc2c1SCc1ccccc1` gave KDM4E inh -3%, Tau ThT inhib inconclusive, Tau fibril FP -5%, NPSR antagonist inconclusive and Tau fluor cs 18µM*[quencher].
Screening O=C(Cc1ccc(Cl)cc1)Nc1nnc2n1CCS2 returned Tau ThT inhib -1%, Tau fibril FP 2% and Tau fluor cs -3%.
For O=C(Nc1ccc(Cl)cc1Cl)NC1CCN(S(=O)(=O)c2ccc(F)cc2)CC1 the results were KDM4E inh -6%, Tau fibril FP 25µM*, NPSR antagonist inconclusive and Tau fluor cs inconclusive.
`COC(=O)c1ccccc1NC(=O)C(=O)NCC1CCCO1` (centres undefined) gave PNC inhibitor -1, KDM4E inh 3%, Tau ThT inhib 1%, Tau fibril FP 3%, NPSR antagonist 5%[46.1 µM] and Tau fluor cs 4%.
Screening Cc1ccc(NC(=O)Cn2c(=O)ccc3cc(S(=O)(=O)N4CCC(C)CC4)ccc32)c(C)c1 returned Tau ThT inhib 0%, Tau fibril FP 1% and Tau fluor cs -22%.
Screening O=C(Cn1ccn(-c2ccc(F)cc2)c(=O)c1=O)NCCc1ccccc1 returned Tau ThT inhib 10%, Tau fibril FP inconclusive and Tau fluor cs 16%.
Screening COc1cc(/C=C/c2ccc3c([N+](=O)[O-])cccc3n2)ccc1OCC(=O)O returned KDM4E inh -3%, Tau ThT inhib 3.2µM*, Tau fibril FP -1%, NPSR antagonist -2% and Tau fluor cs -16%.
For CCOc1ccc(NC(=O)CSc2nnc3scc(-c4ccccc4)n23)cc1 the results were Tau ThT inhib inconclusive, Tau fibril FP 13% and Tau fluor cs -29%.
Screening Oc1ccc2c(c1)C1CCCC1(N1CCOCC1)O2 (centres undefined) returned PNC inhibitor -5, KDM4E inh 16µM*, Tau ThT inhib inconclusive, Tau fibril FP inconclusive, NPSR antagonist -1%[46.1 µM] and Tau fluor cs -26%.
CSc1nnc(-c2ccccc2N=Cc2c(C)[nH]n(-c3ccc4ccccc4c3)c2=O)c(=O)[nH]1 was read as PNC inhibitor -5, KDM4E inh 8%, Tau ThT inhib 22µM*, Tau fibril FP -3%, NPSR antagonist -16%[46.1 µM] and Tau fluor cs -14%.
For COC(=O)c1ccc(NC(=O)C(C)Sc2nc(=O)cc(N)n2CCc2ccccc2)cc1 (centres undefined) the results were Tau ThT inhib -10%, Tau fibril FP -11% and Tau fluor cs inconclusive.
For CCOc1ccc(NC(=O)/C(C#N)=C\c2ccc(-c3ccc(Cl)cc3)o2)cc1 the results were Tau ThT inhib 1.4µM*, Tau fibril FP -14% and Tau fluor cs -19%.
COC(=O)[C@@H]1[C@@H](C#N)C2(c3ccccc3-c3ccccc32)N(c2ccc(Cl)cc2)N1C#N was read as PNC inhibitor -25, KDM4E inh -7%, Tau ThT inhib inconclusive, Tau fibril FP inconclusive, NPSR antagonist 10µM* and Tau fluor cs -13%.
CC(=O)c1cccc(NC(=O)C(OC(=O)c2ccccc2NS(=O)(=O)c2cccs2)c2ccccc2)c1 (centres undefined) was read as PNC inhibitor 19, KDM4E inh inconclusive, Tau ThT inhib 13%, Tau fibril FP 18µM*, NPSR antagonist -12% and Tau fluor cs inconclusive.
